HTR2A ag: activates the mouse 5-HT2A serotonin receptor; P35363; CHO-K1 mHTR2A beta-arrestin complementation, luminescence; percent of 30 µM serotonin response; activation, % at 7.6 µM; 360,000 tested, 0.66% active; AID 624169;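 active = activation above a run cutoff, the mean activation of all tested compounds plus 3 SD, cut at about 14% in these data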;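 note: 0% = plate median of compound wells and 100% = 30 µM serotonin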
MOR-DOR ag-1: OPRM1-OPRD1 heterodimerization agonism; activation, % at 9.3 µM; AID 504326; 340,000 tested, 0.3% active; cells, luminescence; P35372+P41143;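 note: 0% = vehicle-treated cells and 100% = reference agonist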
Target sequence (P35372 whole entry, looked up): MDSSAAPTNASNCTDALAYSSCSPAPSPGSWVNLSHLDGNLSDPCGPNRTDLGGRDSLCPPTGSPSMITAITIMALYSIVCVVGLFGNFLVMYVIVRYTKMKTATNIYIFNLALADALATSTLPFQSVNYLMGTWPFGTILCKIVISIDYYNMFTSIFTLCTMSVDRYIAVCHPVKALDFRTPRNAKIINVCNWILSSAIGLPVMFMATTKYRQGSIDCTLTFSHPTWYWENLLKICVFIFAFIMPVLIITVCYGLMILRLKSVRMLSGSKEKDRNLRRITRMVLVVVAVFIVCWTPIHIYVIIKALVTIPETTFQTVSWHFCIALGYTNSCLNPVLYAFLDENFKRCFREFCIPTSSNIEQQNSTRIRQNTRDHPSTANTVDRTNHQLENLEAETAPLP
Target sequence (P41143 whole entry, looked up): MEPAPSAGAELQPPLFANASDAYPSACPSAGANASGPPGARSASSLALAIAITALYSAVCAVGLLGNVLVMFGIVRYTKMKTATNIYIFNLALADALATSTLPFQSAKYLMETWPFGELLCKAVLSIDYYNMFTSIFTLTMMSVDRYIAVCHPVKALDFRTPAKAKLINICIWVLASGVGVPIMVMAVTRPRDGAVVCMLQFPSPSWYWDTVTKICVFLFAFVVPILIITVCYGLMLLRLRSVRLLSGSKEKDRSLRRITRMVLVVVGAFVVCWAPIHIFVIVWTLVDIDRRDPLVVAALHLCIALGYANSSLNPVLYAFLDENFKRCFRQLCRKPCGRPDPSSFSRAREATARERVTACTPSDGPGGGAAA
HTR5A inv ag: inverse agonist of human HTR5A in OPRM1-OPRD1 counter-screen | P47898 | HTR5A cell line, luminescence, inverse agonism | inhibition, % at 9.3 µM | 340,000 tested, 0.083% active | AID 504634; in the data active = inhibition mostly above about 23%, no sharp cut-off; inactive = mostly below about 18%;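 note: 0% = cells with DMSO and 100% = no-cell wells with DMSO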
HTR5A ag: HTR5A agonism, opioid heterodimer counter-screen. activation, % at 9.3 µM. 340,000 tested, 0.61% active. AID 504692. HTR5A agonist assay, luminescence, cell-based; in the data active = activation mostly above about 9.5%, no sharp cut-off; inactive = mostly below about 7.6%;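 note: 0% = cells with vehicle only and 100% = reference agonist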
MOR-DOR inv ag: inverse agonists of human mu-delta opioid receptor heterodimerization; P35372+P41143; cell-based MOR-DOR heterodimer luminescence, inverse agonism; inhibition, % at 9.3 µM; 340,000 tested, 0.21% active; in the data active = inhibition above about 22%, passing the limit was not always enough;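 note: 0% = cells with DMSO and 100% = wells without cells with DMSO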
MOR-DOR ag-2: counter-screen for HTR5A agonists: OPRM1-OPRD1 heterodimerization agonism; shares compounds with HTR5A ag; U2OS counter-screen cells, complementation luminescence, 3 h; activation, % at 9.3 µM; 800 tested, 13% active; AID 504913
HTR5A ag confirm: HTR5A (human) agonism, confirmation; activation, % at 9.3 µM; 800 tested, 17% active; HTR5A agonist cell assay, luminescence; shares compounds with HTR5A ag; in the data active = activation above about 17%;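 note: 0% = cells with vehicle only and 100% = full reference agonist response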
Active calls of the source: *; ! = a repeat was not active. Only some compounds are listed: those with a hit (about 1.6% of all), similar ones and a draw of the others. Cut-off read from the data, not from the text of the source, unless noted: active = activation above about 18%; inactive = the rest.

For O=C(/C=C/c1cccc(F)c1)OCC(=O)N1CCc2ccccc21 the results were HTR2A ag -1, MOR-DOR ag-1 1, HTR5A inv ag -46, HTR5A ag 18*, MOR-DOR inv ag -5, MOR-DOR ag-2 1 and HTR5A ag confirm -1.
Screening COc1ccc(NC(=O)CCNC(=O)N2CC(=O)Nc3ccccc32)cc1OC returned HTR2A ag 0.
Screening CCOc1ccc(NC(=O)Nc2nc(SCC)ns2)cc1 returned HTR2A ag 7, MOR-DOR ag-1 15, HTR5A inv ag 24, HTR5A ag 18*, MOR-DOR inv ag -77, MOR-DOR ag-2 2 and HTR5A ag confirm 5.
Screening Cc1ccc(N(C(=O)Cc2cccs2)C(C(=O)NC2CCCCC2)c2ccccn2)cc1C (stereo not drawn) returned HTR2A ag 0, MOR-DOR ag-1 4, HTR5A inv ag 3, HTR5A ag 15*, MOR-DOR inv ag -19, MOR-DOR ag-2 30* and HTR5A ag confirm 19*.
For CC1CCc2cc(F)cc3c(O)c(C(=O)NCCN(C)C)c(=O)n1c23 (stereo not drawn) the results were HTR2A ag -5, MOR-DOR ag-1 -1, HTR5A inv ag 8, HTR5A ag -2 and MOR-DOR inv ag 6.
Screening O=C(NCCc1c[nH]c2ccccc12)C(=O)NCC1OCCN1S(=O)(=O)c1ccccc1 (stereo not drawn) returned HTR2A ag 2, MOR-DOR ag-1 -2, HTR5A inv ag -65, HTR5A ag 36*, MOR-DOR inv ag 12, MOR-DOR ag-2 1 and HTR5A ag confirm 57*.
For CC1CCC(C(C)C)C(OC(=O)Cn2c(-c3ccc(Br)cc3)[n+](C)c3ccccc32)C1 (stereo not drawn) the results were HTR2A ag -5, MOR-DOR ag-1 2, HTR5A inv ag -43, HTR5A ag 17*, MOR-DOR inv ag -9, MOR-DOR ag-2 50*! and HTR5A ag confirm 4.
Cc1cc(C(=O)Nc2ccc(OCc3ccccc3)cc2)c(C)o1 was read as HTR2A ag -4, MOR-DOR ag-1 3, HTR5A inv ag 6, HTR5A ag -2 and MOR-DOR inv ag -17.
Screening O=C(COc1ccc(-c2ccccc2)cc1)N/N=C/c1cc(O)ccc1Br returned HTR2A ag 0, MOR-DOR ag-1 4, HTR5A inv ag -21, HTR5A ag 22*, MOR-DOR inv ag -26, MOR-DOR ag-2 255* and HTR5A ag confirm -2.
Screening O=C(c1cc(-c2ccncc2)nc2ccc(Cl)cc12)N1CCN(C(=O)C2CCCO2)CC1 (stereo not drawn) returned HTR2A ag 6, MOR-DOR ag-1 -2, HTR5A inv ag 9, HTR5A ag 1 and MOR-DOR inv ag 10.
For COc1ccc(-c2nc(C#N)c(N3CCc4ccccc4C3)o2)cc1OC the results were HTR2A ag -1, MOR-DOR ag-1 -2, HTR5A inv ag -42, HTR5A ag 18*, MOR-DOR inv ag 9, MOR-DOR ag-2 0 and HTR5A ag confirm 1.
For CCOC(=O)C1(CCCc2ccccc2)CCN(C(=O)CCc2cnn(C)c2)CC1 the results were HTR2A ag 2, MOR-DOR ag-1 0, HTR5A inv ag 4, HTR5A ag -2 and MOR-DOR inv ag -3.
For Cc1ccc(NC(=O)C/C(N)=N/OC(=O)c2ccccc2)cc1 the results were HTR2A ag -2, MOR-DOR ag-1 9, HTR5A inv ag -21, HTR5A ag 15*, MOR-DOR inv ag -48, MOR-DOR ag-2 6 and HTR5A ag confirm 2.
Screening Cc1ccc(SCc2cc(=O)[nH]c(N3CCN(Cc4ccc5c(c4)OCO5)CC3)n2)cc1 returned HTR2A ag 4, MOR-DOR ag-1 0, HTR5A inv ag 11, HTR5A ag -4 and MOR-DOR inv ag -2.
`Cc1ccc2c(c1)N(Cc1ccccc1)C(=O)C(C)S2` (stereo not drawn) gave HTR2A ag 4.
For Cc1c(C(=O)NCc2ccccc2C(F)(F)F)sc(=O)n1Cc1ccc2c(c1)OCO2 the results were HTR2A ag -7.
Screening O=c1[nH]c2ccccc2cc1-c1nnn(-c2ccc(Cl)c(Cl)c2)n1 returned HTR2A ag -7, MOR-DOR ag-1 -4, HTR5A inv ag -61, HTR5A ag 18*, MOR-DOR inv ag 21, MOR-DOR ag-2 2 and HTR5A ag confirm -3.
COc1ccc(Cl)cc1NC(=O)NCc1ccccn1 was read as HTR2A ag -4, MOR-DOR ag-1 -2, HTR5A inv ag -41, HTR5A ag 17*, MOR-DOR inv ag 13, MOR-DOR ag-2 11 and HTR5A ag confirm 0.
`Cc1ccc(NC(=O)C2C3C=CC4(O3)C2C(=O)N(CCCN2CCCC2)C4C(=O)NC2CCCCC2)cc1Cl` (stereo not drawn) gave HTR2A ag -7, MOR-DOR ag-1 0, HTR5A inv ag 2, HTR5A ag -1 and MOR-DOR inv ag -1.
For CS(=O)(=O)N1CCCC(C(=O)NCc2ccc(F)cc2)C1 (stereo not drawn) the results were HTR2A ag -3, MOR-DOR ag-1 0, HTR5A inv ag -21, HTR5A ag 16*, MOR-DOR inv ag 0, MOR-DOR ag-2 17 and HTR5A ag confirm 8.
Screening O=C(COc1ccc2c(c1)OCO2)Nc1ccc2c(c1)oc1ccccc12 returned HTR2A ag 0, MOR-DOR ag-1 3, HTR5A inv ag -58, HTR5A ag 16*, MOR-DOR inv ag -18, MOR-DOR ag-2 6 and HTR5A ag confirm 8.
Cc1csc(NC(=O)C2=NN(c3ccccc3)C(=O)CC2)n1 was read as HTR2A ag -1, MOR-DOR ag-1 0, HTR5A inv ag 8, HTR5A ag -3 and MOR-DOR inv ag 0.
CC(C)(C)OC(=O)N[C@@H](C(=O)OC(C)(C)C)c1ccccc1 was read as HTR2A ag 1, MOR-DOR ag-1 1, HTR5A inv ag -68, HTR5A ag 25*, MOR-DOR inv ag -4, MOR-DOR ag-2 6 and HTR5A ag confirm 5.
Screening C[C@@H](C(=O)NCCc1c[nH]c2ccccc12)[C@H]1C[C@]1(C)[C@H](NC(=O)OCc1ccccc1)c1ccccc1 returned HTR2A ag -7, MOR-DOR ag-1 -3, HTR5A inv ag 13, HTR5A ag 5 and MOR-DOR inv ag 16.
`O=C1C(Cl)=C(NCCCO)C(=O)c2ccccc21` gave HTR2A ag 5, MOR-DOR ag-1 6, HTR5A inv ag -7, HTR5A ag 4 and MOR-DOR inv ag -25.
COc1ccc(OC)c(Nc2nc(N)nc(CCl)n2)c1 was read as HTR2A ag 2, MOR-DOR ag-1 0, HTR5A inv ag -53, HTR5A ag 17*, MOR-DOR inv ag -1, MOR-DOR ag-2 1 and HTR5A ag confirm 10.

Source: PubChem BioAssay
